± gives the standard deviation.
What was measured:
[1] = test system: MILI (PIWIL2) piRISC loaded with L1MC piRNA (26 nt); assay: pre-steady-state target cleavage rate (min^-1); guide: L1MC piRNA 5'p-UAACUAAAUACUAUGCAAGCUGUAGG; higher = faster piRNA-guided slicing of the target
In short: (§1)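 The method was Cleave-'n-Seq, in which uncleaved targets from a transcribed, DNA-blocked target RNA library were sequenced after exposure to active affinity-purified piRISC carrying one synthetic guide, with or without GTSF1 partner protein. Reactions contained 0.1 nM library, 1 nM piRISC and, where present, 500 nM GTSF1 in HEPES–potassium acetate buffer at 33 °C for 0–8 or 0–960 min. Reads were normalised to depth and to weakly complementary targets, three trials were pooled, and k3 was capped at 0.0001 min^-1. The pre-steady-state cleavage rate came from a burst-and-steady-state fit.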

[2] = test system: EfPiwi piRISC loaded with L1MC piRNA (26 nt); assay: pre-steady-state target cleavage rate (min^-1); auxiliary factor: 500 nM Ephydatia muelleri Gtsf1; guide: L1MC piRNA 5'p-UAACUAAAUACUAUGCAAGCUGUAGG; MIWI and MILI are mouse PIWI proteins and EfPiwi is from a freshwater sponge; tags in brackets are library labels; higher = faster piRNA-guided slicing of the target
In short: as §1

[3] = auxiliary factor: 500 nM mouse GTSF1
[4] = auxiliary factor: none (no GTSF1)

Sequence | pre-steady-state target cleavage rate [1, 3] | pre-steady-state target cleavage rate [2] | pre-steady-state target cleavage rate [1, 4]
UCCUGCUACAGGUUGCAUAGAAUUUAGUUA | 0.0387 ± 0.0083 | 0.00649 ± 0.0018 | 
UCCUGGAACAGCUUGCAUAGCAUUUAGUUA | 0.0886 ± 0.013 | 0.00399 ± 0.0015 | 
UCCUGCUACAGCUUGCAUAGUAAAAAGUUA | 0.214 ± 0.036 | 0.00305 ± 0.0016 | 
UCCUGCUACAGCUUGCAUAGUUUUUUGUUA | 0.112 ± 0.028 | 0.00384 ± 0.0021 | 
UCCUGGAACAGCUUCCAUAGUAUUUAGUAA | 0.0767 ± 0.03 | 0.00376 ± 0.0014 | 
UCCUGGAUGAGCUUCCAUAGUAUUUAGUAA | 0.0143 ± 0.0073 | 0.00253 ± 0.0019 | 
UCCUCCUACUGCUUGCAUAGUAUUUACUUA | 0.0701 ± 0.013 | 0.00299 ± 0.0029 | 
UCCUCCUACUGCUUGCAUAGUAUUUUCAAA | 0.0284 ± 0.0085 | 0.00274 ± 0.0026 | 
UCCUGGAACAGCUUGCAUAGUAUUUAUGUUA | 0.127 ± 0.018 | 0.0035 ± 0.002 | 
UCCUGGUACAGCUUGCAUAGAAUUAAGUUA | 0.0989 ± 0.03 | 0.00454 ± 0.0027 | 
UCCUGCUACAGCUUGCAAACUAUUUAGUUA | 0.048 ± 0.012 | 0.00535 ± 0.002 | 
UCCUGGAUGUCCUUGCAUAGUAUGUAGUUA | 0.107 ± 0.022 | 0.00374 ± 0.0037 | 
UCCUGCUACAGCUUGCAUACGUAUUUAGUUA | 0.00697 ± 0.0042 | 0.00225 ± 0.0022 | 
UCCUCCUACAGCAUGCAUAGUAUUUACAAA | 0.205 ± 0.037 | 0.00397 ± 0.0026 | 
UCCUGCUACAUGCUUGCAUAGUAUUUAGUUA | 0.0998 ± 0.021 | 0.00438 ± 0.002 | 
UCCUGGAUGAGCUUGCAUAGUAUUUAGAAA | 0.119 ± 0.03 | 0.00648 ± 0.0025 | 
UCCUCCUACAGCUUGCAUAGGUAUUUAGUUA |  | 0.0036 ± 0.0026 | 0.00373 ± 0.0024
UCCUGCUACAGCAUGCAUAGUAUUUAGAUA | 0.179 ± 0.033 | 0.00378 ± 0.0015 | 
UCCUGCUACAGCUUGCAUACUAUUUAGAUA | 0.0214 ± 0.0094 | 0.00382 ± 0.002 | 
UCCUGCUACAGCUUGCAUAGUAAUUUGUUA | 0.245 ± 0.053 | 0.00579 ± 0.002 | 

Sequence | pre-steady-state target cleavage rate [1, 3] | pre-steady-state target cleavage rate [2] | pre-steady-state target cleavage rate [1, 4]
UCCUGCUACAGCUUGCAUAGAAUUUAGUUA | 0.0612 ± 0.014 | 0.00582 ± 0.0022 | 
UCCUGGAACAGCUUGCAUAGUAUUCUAGUUA | 0.145 ± 0.032 | 0.00277 ± 0.0018 | 
UCCUCCUACAGCAUCCAUAGUAUUUAGUUA | 0.175 ± 0.042 | 0.00359 ± 0.0017 | 
UCCUCGUACAGCUUGCAUAGAAUUUAGUUA | 0.0473 ± 0.0079 | 0.00771 ± 0.0018 | 
UCCUCCUACAGGUUGCAUAGUAUUUAGAUA | 0.123 ± 0.017 | 0.00362 ± 0.00095 | 
UCCUCGAACAGCUUGCAUAGUAUUUUCAAA | 0.102 ± 0.021 | 0.00321 ± 0.0022 | 
UCCUCCUACAGCUUGCUUAGUAUUUAGAUA | 0.15 ± 0.018 | 0.00689 ± 0.0038 | 
UCCUGGAUCAGCUUGCUAUAGUAUUUAGUUA | 0.0101 ± 0.0052 | 0.00528 ± 0.0019 | 
UCCUGGUACAGGUUGCAUAGAAUUUAGUUA | 0.0804 ± 0.021 | 0.00277 ± 0.0022 | 
UCCUGGAUGUGCUUCCAAAGUAUUUAGUUA | 0.0214 ± 0.0068 | 0.00463 ± 0.0046 | 
UCCUGCUACAGCUUGCAUAGUAUUUACAUA | 0.157 ± 0.041 | 0.0023 ± 0.0023 | 
UCCUGGUACUGCUUGCAUAGUAUUUACAAA | 0.00977 ± 0.0049 | 0.00278 ± 0.0027 | 
UCCUGGAUCAGCUUGCAUAGUAUAUAGUAA | 0.189 ± 0.019 | 0.00291 ± 0.0023 | 
UCCUGCUACAGCUUGCAUAGUAUUAUCUUA | 0.16 ± 0.035 | 0.00653 ± 0.0042 | 
UCCUCGAACAGCUUGCAUAGUAUUUAGAAA | 0.137 ± 0.019 | 0.00534 ± 0.0018 | 
UCCUCCUACAGCUUGCAUAGUUAUUAGAAA | 0.0109 ± 0.0053 | 0.00348 ± 0.0028 | 
UCCUGGAACAGCUUGCAUACUAUUAAGUUA | 0.0333 ± 0.012 | 0.00246 ± 0.0024 | 
UCCUGGAACAGCUUGGAUAGUUUUUAGUUA | 0.0453 ± 0.0097 | 0.00298 ± 0.0022 | 
UCCUGCUACAGCUUGCAUAGUAUUUGUUA | 0.124 ± 0.028 | 0.00505 ± 0.002 | 
UCCUCCUACAGCUUGCAUAGUAUAUAGUAA | 0.147 ± 0.023 | 0.00441 ± 0.002 | 

Sequence | pre-steady-state target cleavage rate [1, 3] | pre-steady-state target cleavage rate [2] | pre-steady-state target cleavage rate [1, 4]
UCCUCGUACAGCUUCCAUAGUAUUUAGUUA | 0.0687 ± 0.018 | 0.00339 ± 0.0014 | 
UCCUGGUACUGCUUGCAUAGUAUUUUCAAA | 0.0112 ± 0.0064 | 0.00285 ± 0.0022 | 
UCCUCCUACAGCUUGCAAAGUAUUUAGAUA | 0.0875 ± 0.015 | 0.00419 ± 0.0024 | 
UCCUGGAUGUCGAACCAUAGUAUUUAGGUA |  |  | < 0.0001
UCCUGGAUGUCCUUGCAUAGUAUUUAGCUUA | 0.0698 ± 0.014 | 0.0051 ± 0.0028 | 
UCCUGGAUGUGCUUCCAUAGUAUUUAGUUA | 0.0271 ± 0.0077 | 0.00277 ± 0.0019 | 
UCCUCCUACUGCUUCCAUAGUAUUUAGUUA | 0.0403 ± 0.0098 | 0.0043 ± 0.0018 | 
UCCUGGAACAGCUAGCAUAGUAUUUUGUUA | 0.154 ± 0.029 | 0.00465 ± 0.003 | 
UCCUCCUACAGCUUGCAUAGUUAAUAGUUA | 0.0685 ± 0.022 | 0.00703 ± 0.0035 | 
UCCUCCUACAGGUUGCAUAGAAUUUAGUUA | 0.0405 ± 0.0092 | 0.0062 ± 0.0014 | 
UCCUGGAUGUCGAAGGAAAGUAUUUAGUUA |  | < 0.0001 | < 0.0001
UCCUGGUACAGCUUGCAAAGUAUUUAGAUA | 0.118 ± 0.021 | 0.00431 ± 0.0026 | 
UCCUCCUACAGCUUGGAUAGUAUUUACAAA | 0.021 ± 0.0081 | 0.00267 ± 0.0022 | 
UCCUGCUACUGCUUGCAUAGUAUUUAGUAA | 0.146 ± 0.034 | 0.00464 ± 0.0016 | 
UCCUGGAACAGCUUGCAUAGUAUAUUGUUA | 0.153 ± 0.029 | 0.00533 ± 0.0022 | 
UCCUCCUACAGCUUGCUUAGAAUUUAGUUA | 0.0487 ± 0.011 | 0.00419 ± 0.002 | 
UCCUGGAUGAGCUUGCAUAGCAUUUAGUUA | 0.0853 ± 0.016 | 0.0029 ± 0.0019 | 
UCCUGGAUGUGCUUGCAUAGUAUUCAGUUA | 0.0572 ± 0.015 | 0.00279 ± 0.0024 | 
UCCUGCUACAGCUUGCAUAGAUUUAGUUA | 0.00937 ± 0.0054 | 0.00286 ± 0.0015 | 
UCCUGCUACAGGUUGCAUAGUAUUUAGAAA | 0.0337 ± 0.011 | 0.00261 ± 0.0014 | 

Reference: the supplement of paper PMC10338343
